# High-throughput results as filed in PubChem.
# MEKK2mut PB1 HTS: signal of MEK5 binding to mutant human MEKK2 PB1 domain | percent response, % at 10 µM | hit rate 0.35% among 290,000 | AID 1530 | bead flow cytometry, Alexa488-MEK5 binding to MEKK2 mutant; in the data active = percent response above about 24%, passing the limit was not always enough
# dFosB act: enhances mouse delta FosB homodimer DNA binding; purified delta FosB, TAMRA-CDK5 oligo fluorescence polarization; percent of positive-control signal above neutral wells; activation, % at 25 µM; hit rate 0.99% among 340,000; AID 493131;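 active = mean activation above about 17%, with every replicate also reaching it, limit read from the data, passing the limit was not always enough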
# Target sequence (P13346 whole entry, looked up): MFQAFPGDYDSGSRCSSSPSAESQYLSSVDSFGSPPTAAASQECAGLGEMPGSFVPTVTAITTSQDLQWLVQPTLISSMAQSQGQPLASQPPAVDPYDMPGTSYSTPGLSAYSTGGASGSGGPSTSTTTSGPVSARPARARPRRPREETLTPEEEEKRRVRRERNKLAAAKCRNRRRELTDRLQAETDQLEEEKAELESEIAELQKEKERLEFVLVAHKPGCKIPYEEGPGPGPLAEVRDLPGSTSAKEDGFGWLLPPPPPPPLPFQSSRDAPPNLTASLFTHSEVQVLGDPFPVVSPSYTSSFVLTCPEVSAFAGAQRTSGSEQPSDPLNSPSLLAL
# MEKK2 WT-MEK5: raises or lowers MEK5 binding to wildtype human MEKK2 PB1 domain. bead flow cytometry, Alexa488-MEK5 binding to MEKK2 WT; actives lie on both sides. binding response (% of control), % at 10 µM. hit rate 1.1% among 290,000. AID 1531; in the data active = binding response below about 67% or above about 130%
# MEKK3 PB1 HTS: MEKK3-MEK5 PB1 interaction, increase or decrease; Q99759; bead-based flow cytometry, Alexa488-MEK5 binding to MEKK3; actives lie on both sides; 0 = blocked by unlabeled MEK5, 100 = vehicle; binding response (% of control), % at 10 µM; hit rate 1.4% among 290,000; AID 1529;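 active = binding response more than 3 SD above or below the average of its plate-row segment, actives on both sides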;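 note: Alexa488 bead fluorescence after subtracting the streptavidin-only scavenger bead signal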
# FID counter: displaces DNA intercalator in HCV helicase counter-screen; DNA fluorescent intercalator displacement, fluorescence; inhibition, % at 7.9 µM; hit rate 0.17% among 290,000; AID 1845; in the data active = inhibition above about 37%;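 note: higher means more ethidium bromide displaced from hairpin DNA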
# MEKK2wt confirm: raises or lowers MEK5 binding to wildtype human MEKK2, retest; shares compounds with MEKK3 PB1 HTS; bead flow cytometry, Alexa488-MEK5 binding to MEKK2 WT; actives lie on both sides; binding response (% of control), % at 10 µM; hit rate 2.4% among 5,900; AID 1892; in the data active = binding response below about 16% or above about 210%; inactive = in between
# MEKK2mut-MEK5: signal of MEK5 binding to mutant human MEKK2, retest; shares compounds with MEKK3 PB1 HTS; bead flow cytometry, Alexa488-MEK5 binding to MEKK2 mutant; percent response, % at 10 µM; hit rate 2% among 5,900; in the data active = percent response mostly above about 71%, no sharp cut-off; inactive = mostly below about 38%;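 note: higher means compound restores mutant binding toward wildtype level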
# MEKK3-MEK5 inh: confirmation of inhibitors of MEK5 binding to human MEKK3; hit rate 1.8% among 5,900; bead flow cytometry, Alexa488-MEK5 binding to MEKK3; stronger effect = lower value; binding response (% of control), % at 10 µM; shares compounds with MEKK3 PB1 HTS;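 active = binding response below 72% of control, or above a set upper limit, though filed actives all read lower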
# Hits are given with their value; i = inactive; nt = not tested or not shown; [ ] = dose if it differs, or a comment. In the library only some 2.9% were active in any assay of this set; here they are far more common.
SMILES,MEKK2mut PB1 HTS,dFosB act,MEKK2 WT-MEK5,MEKK3 PB1 HTS,FID counter,MEKK2wt confirm,MEKK2mut-MEK5,MEKK3-MEK5 inh
Clc1ccc(-c2c(C3=NCCCN3)nnn2-c2ccc(Cl)cc2)cc1,i,i,i,i,i,nt,nt,nt
Cn1c(NCC(O)c2ccccc2)nc2c1c(=O)n(Cc1ccc(Cl)cc1)c(=O)n2C (stereo unspecified),i,i,i,78[inhibitor],i,i,i,i
CCOC(=O)Cc1csc(NC(=O)c2cc(-c3ccncc3)nc3ccccc23)n1,nt,i,nt,nt,nt,nt,nt,nt
CC(=O)c1nn(-c2cccc(C)c2)cc1C(=O)c1cccc(Br)c1,nt,i,nt,nt,nt,nt,nt,nt
Cn1c(NCc2ccco2)nc2ccccc21,i,i,25[inhibitor],16[inhibitor],i,i,i,i
CCCN(CC1CC1)C(=O)COC(=O)c1ccc2c(c1)C(=O)N(c1ccc(OCC)cc1)C2=O,i,i,i,i,i,nt,nt,nt
OCCN(CC(O)COc1ccccc1)CC(O)Cn1ccc2ccccc21 (stereo unspecified),i,i,i,134.0,i,i,i,i
CCn1c(N2CCN(S(=O)(=O)c3ccccc3C(F)(F)F)CC2)nc2ccccc21,i,i,2.0[inhibitor],2.0[inhibitor],i,i,i,i
CC1(C)C(C=C(Cl)Cl)C1C(=O)N(Cc1ccccc1Cl)C1CCS(=O)(=O)C1 (stereo unspecified),i,i,i,i,i,nt,nt,nt
C[C@H](NC(=O)c1nc[nH]c1C(=O)N1CCN(C(=O)OC(C)(C)C)CC1)C(=O)OC(C)(C)C,nt,i,nt,nt,nt,nt,nt,nt
CC(=O)c1cccc(NC2c3ccccc3C(=O)N2Cc2ccco2)c1 (stereo unspecified),i,i,i,134,i,i,i,i
CCc1cc[n+](-c2nc3ccccc3nc2[N-]S(=O)(=O)c2ccc(Br)s2)cc1,i,i,i,i,i,nt,nt,nt
COC(=O)c1ccccc1NC(=O)Cn1cnc2c(cnn2-c2ccc(C)c(C)c2)c1=O,i,nt,i,i,i,nt,nt,nt
Cc1ccc(-c2noc(CCC(=O)Nc3ccccc3C)n2)cc1,i,i,i,i,i,nt,nt,nt
COc1ccc(C)cc1NC(=O)c1ccc(NS(=O)(=O)c2cccc3cccnc23)cc1,i,i,i,131.0,i,i,i,i
COc1ccc(Cl)cc1NC(=S)NCCc1ccc(S(N)(=O)=O)cc1,i,i,i,i,i,nt,nt,nt
Cc1cc(C)c2sc(N(CCCN(C)C)C(=O)COc3ccc(Cl)cc3)nc2c1,55.0,i,246.0,i,i,i,i,i
CCOCc1nnc(NC(=O)c2c(OC)cccc2OC)s1,i,i,137,i,i,i,i,i
CC1CCCCN1C(=O)CSc1nc2ccccc2[nH]1 (stereo unspecified),i,i,i,143.0,i,i,i,i
O=C(Cc1ccc([N+](=O)[O-])cc1)Nc1nnc(C2CC2)s1,i,i,i,171.0,i,i,i,i
O=C(COC(=O)c1n[nH]c2ccccc12)NCCc1ccccc1,nt,i,nt,nt,nt,nt,nt,nt
COc1ccccc1NC(=O)NCCCl,i,i,1.0[inhibitor],5.0[inhibitor],i,i,i,i
CCOc1cc(NC(=S)NCC2CCCO2)c(OCC)cc1NC(=O)c1ccccc1F (stereo unspecified),i,i,i,i,i,nt,nt,nt
O=C(COC(=O)C1CC1)Nc1ccc(Cl)cc1Cl,nt,i,nt,nt,nt,nt,nt,nt
COc1ccc(N=C2S/C(=C\c3ccc(OCC(=O)O)cc3)C(=O)N2CCc2c[nH]c3ccccc23)cc1,i,i,i,i,i,nt,nt,nt
SMILES,MEKK2mut PB1 HTS,dFosB act,MEKK2 WT-MEK5,MEKK3 PB1 HTS,FID counter,MEKK2wt confirm,MEKK2mut-MEK5,MEKK3-MEK5 inh
COc1cc(OC)cc(C(=O)NCc2ccc3[nH]c(C)cc3c2)c1,i,i,i,i,i,nt,nt,nt
CCN(CC)CCN(Cc1cc2cc3c(cc2[nH]c1=O)OCO3)C(=S)NCCCN(C)C,i,i,i,i,i,nt,nt,nt
COc1ccc(C2SCCN2C(=S)Nc2cccc(Cl)c2)cc1 (stereo unspecified),i,i,i,i,i,nt,nt,nt
CCCP(=O)(CCC)CCP(=O)(c1ccccc1)c1ccccc1,i,i,i,63.0[inhibitor],i,i,i,i
CCC(C(=O)NC1CCCCC1)N(Cc1cccs1)C(=O)CCC(=O)Nc1cc(C)on1 (stereo unspecified),i,i,i,i,i,nt,nt,nt
O=C1NC(=O)C2C3c4ccccc4C(c4ccccc43)C12 (stereo unspecified),i,i,i,70[inhibitor],i,i,i,i
Cc1ccc(C(=O)N/C(=C\c2ccc(-c3ccc(Cl)cc3)o2)C(=O)NCCCN(C)C)cc1,i,i,i,43.0[inhibitor],52.8,i,i,i
CN(CCO)C(=O)C1CCN(c2ncc(C(F)(F)F)cc2Cl)CC1,i,i,i,i,i,nt,nt,nt
Cc1cccc(C(=O)NCc2nnc3c4ccccc4c(-c4ccccc4)nn23)c1,i,i,i,146.0,i,i,i,i
O=C(NNc1ccccc1[N+](=O)[O-])Nc1ccccc1,i,i,i,i,i,nt,nt,nt
CN1CCN(C(=O)c2ccccc2NC(=O)CCN2C(=O)c3ccccc3C2=O)CC1,i,i,i,i,i,nt,nt,nt
Cc1cccnc1NC(=O)C(C)N1C(=O)c2ccccc2C1=O (stereo unspecified),i,i,i,131,i,i,i,i
COCCn1c(SCC(=O)Nc2nnc(C)s2)nnc1-c1ccoc1C,i,i,i,129,i,i,i,i
CCOC(=O)c1ccc(NC(=O)COc2ccccc2CNCCc2ccccc2)cc1,i,i,206,i,i,i,i,i
C[C@H](NC(=O)c1nc[nH]c1C(=O)N1CCN(c2ccccc2)CC1)C(=O)OC(C)(C)C,i,i,i,79[inhibitor],nt,i,i,i
CC(=O)N1N=C(c2ccco2)CC1c1ccc(C)cc1 (stereo unspecified),i,i,i,135,i,i,i,i
CCOC(=O)Cc1csc(NC(=O)CC(C)(C)CC(=O)O)n1,i,i,i,128.0,i,i,i,i
